# Only some compounds are listed: those with a hit (about 2.2% of all), similar ones and a draw of the others.
# GLP1R cytotox: cytotoxic in the GLP-1 receptor inverse agonist counter-screen; AID 624418; Potency, µM (titrated, usually from 38.3 µM), most hits filed as inhibitors; 0.13% of 410,000 active; HEK293 cAMP-luciferase reporter cells, luminescence, 24 h;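 note: loss of luciferase light is scored as toxicity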
#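 Cells in DMEM/10% Nu serum/1% pen-strep, 1536-well format. Pre-incubated 12 h, dosed with 23 nL compound, incubated a further 24 h. Luciferase detection, 12 min at room temp, luminescence.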
# CCT chaperon mod: changes cytosolic chaperonin activity; activity change, % (no concentration beside the values), hits read low; AID 651819; 0.3% of 360,000 active; purified chaperonin ATPase assay, HTRF ADP detection, 30 min; in the data active = activity change below about -30%
#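 Enzyme 40 or 20 nM (batch-dependent) in Tris pH 7.4/KCl/MgCl2/DTT; cpd 76 uM single point; ATP 10 uM; 30 min 37 °C; Transcreener ADP HTRF detection, 30 min RT; ratio 665/615.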
# Mm-Cpn inhibitor: blocks the Methanococcus maripaludis chaperonin Mm-Cpn. purified Mm-Cpn ATPase, ADP Transcreener TR-FRET. Potency, µM (series often up to 76.9 µM), hits mostly inhibitors. 0.031% of 330,000 active; note: nearly all actives have a fitted effect of over 80% in size
#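 25 nM Mm-CPN + cpd, 10 min 37°C; + 10 uM ATP, 30 min 37°C; buffer 30 mM Tris pH 7.4, 100 mM KCl, 5 mM MgCl2, 1 mM DTT; Transcreener ADP HTRF detection 30 min RT.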
# GLP-1R inv ag: GLP-1 receptor (human) inverse agonism; 1.6% of 410,000 active; Potency, µM (top dose mostly 38.3 µM), most hits filed as inhibitors; P43220; HEK293 GLP-1R CRE-luciferase, luminescence, 24 h; GLP-1R form is constitutively active; AID 624417; note: nearly all actives have a fitted effect of over 55% in size
# Target sequence (P43220 whole entry, looked up): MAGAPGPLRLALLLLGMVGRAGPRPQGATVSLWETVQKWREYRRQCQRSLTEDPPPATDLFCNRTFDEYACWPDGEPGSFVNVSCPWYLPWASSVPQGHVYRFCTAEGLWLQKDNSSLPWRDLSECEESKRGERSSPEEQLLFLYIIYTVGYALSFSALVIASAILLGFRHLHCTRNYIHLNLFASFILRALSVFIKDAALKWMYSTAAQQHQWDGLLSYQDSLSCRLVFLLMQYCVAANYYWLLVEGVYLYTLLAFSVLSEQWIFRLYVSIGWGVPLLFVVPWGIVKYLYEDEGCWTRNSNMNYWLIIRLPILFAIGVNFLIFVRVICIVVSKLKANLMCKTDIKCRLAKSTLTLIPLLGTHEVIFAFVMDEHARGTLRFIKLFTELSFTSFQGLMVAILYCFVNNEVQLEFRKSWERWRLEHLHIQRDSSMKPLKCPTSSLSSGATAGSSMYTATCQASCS
#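 Assay principle: reduced luminescence from a cAMP-responsive reporter in HEK293 cells co-expressing a constitutively active GLP-1R. Conditions: 24 hr compound incubation, 37 deg C, 5% CO2.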
# uPA surface inh: cell surface uPA generation inhibition | cell surface uPA generation assay, qHTS | Potency, µM (series often up to 38.3 µM), actives largely listed as inhibitors | 0.31% of 330,000 active | AID 540303; active = well fitted inhibition curve with a large enough effect; inconclusive = small, poorly fitted or top-dose-only effect; inactive = no such curve, though single readings can be large or run the other way; tested in mouse RAW 264.7 cells; note: nearly all actives have a fitted effect of over 55% in size
# GLP1R ag: agonists of human GLP-1 receptor | HEK293 GLP-1R CRE-luciferase, luminescence, 4-6 h; cells express a hypersensitive GLP-1R form | 0.007% of 380,000 active | Potency, µM (highest dose often 45.6 µM), hits mostly activators
# Hits are given with their value; – = inactive; ? = inconclusive; · = no result shown. Unless noted, calls come from the whole dose curve; as a rule, active = well fitted curve in the direction sought with a large enough effect; inconclusive = small, poorly fitted or top-dose-only effect, or another doubt; inactive = no such curve, though single readings can be large; an effect the other way counts as inactive or inconclusive.
SMILES,GLP1R cytotox,CCT chaperon mod,Mm-Cpn inhibitor,GLP-1R inv ag,uPA surface inh,GLP1R ag
Cc1ccc(SCc2nc(-c3ccc(C(=O)Nc4cc(C)ccc4C)cc3)oc2C)cc1,–,·,·,–,·,·
CCc1nn2cc(-c3ccccc3)nc2s1,–,–,–,5.62µM,–,–
Cc1ccc([N+](=O)[O-])cc1N(CC(=O)Nc1ccc(S(=O)(=O)Nc2cccc(C(F)(F)F)c2)cc1)S(C)(=O)=O,?,–,–,1µM,–,–
CC(C)CCN1C(=O)N(c2ccccc2)C(=O)C1CC(=O)Nc1ccc(Cl)cc1 (stereo not drawn),–,·,·,10µM,·,·
COc1ccc(N(CC(=O)N2CCN(c3ccc(Cl)cc3)CC2)S(=O)(=O)c2c(C)n[nH]c2C)cc1,–,–,–,11µM,–,–
CCCCN(CC)C(=O)c1nn(C)c2c1CSc1ccccc1-2,–,·,·,–,·,·
CCOc1ccc(-n2cc(-c3ccccc3)c3c(N4CCC(C)CC4)ncnc32)cc1,–,·,·,?,·,·
CC1=Nc2cc(C(=O)NCCc3ccc(Cl)cc3)ccc2Sc2c(C)ccc(C)c21,?,·,·,2.8µM,·,–
Cc1[nH]ccc2cc3nc4ccccc4c3cc12,–,–,·,10µM,·,–
CNc1nc(-c2ccc3c(c2)CCN3C(=O)c2cccc(F)c2)cs1,–,–,–,?,7.08µM,–
Cc1ccccc1Nc1nc2ccccc2s1,–,–,–,11µM,?,–
OCC[C@H]1C[C@H](O)[C@@H](O)[C@]2(CCCO2)O1,?,-64.8,·,–,–,–
COc1ccc(C=C(C(=O)c2ccccc2)C(=O)c2ccccc2)cc1,–,–,·,?,·,–
Cc1cccc(NC(=O)C2C(c3ccccc3)C2(Cl)Cl)c1 (stereo not drawn),–,–,–,?,–,–
Cn1nnnc1SCCNCc1cc(Br)ccc1OCc1ccccc1Cl,–,·,·,10µM,·,–
CN(C)S(=O)(=O)n1cc(/C=C(\NC(=O)c2ccccc2)C(=O)N2CCCC2)c2ccccc21,–,–,–,–,?,–
Cc1ccc(C(=O)Nc2ccc3c(c2)N(C)C(=O)c2ccccc2S3)cc1F,?,·,·,1.8µM,·,·
Oc1ccc(/C=C/c2ccc3ccccc3n2)cc1,–,–,–,?,?,–
CC(=O)N1c2ccc(S(=O)(=O)NCC3CCC(C(=O)Nc4cccc(C)c4C)CC3)cc2CC1C (stereo not drawn),–,·,·,–,·,·
COc1ccccc1OC(C)C(=O)N1CCc2ccccc21 (stereo not drawn),–,–,–,–,–,–
COc1ccc(C(=O)Nc2ccc3ccccc3n2)c(OC)c1OC,–,–,–,?,2.8µM,–
O=[N+]([O-])c1ccc(N2N=C(c3ccco3)CC2c2ccccc2)cc1 (stereo not drawn),–,–,–,–,–,–
CCN(C(=O)c1cc2c(Cl)nc3ccccc3c2s1)c1cccc(Cl)c1,–,·,·,–,·,–
COC(=O)C1(C)CCCC2(C)C3CCC(C(C)C)C(CO)C3C(CO)CC12 (stereo not drawn),?,–,·,10µM,·,–
COc1cc(OC)c2c(-c3cccc(-c4ccc(CO)cc4)c3)cc(=O)oc2c1,?,–,–,?,0.89µM,–
Cc1cc(C)cc(NC(=O)C2CCCN(S(=O)(=O)c3cccc4nsnc34)C2)c1 (stereo not drawn),–,·,·,–,·,–
O=C(NC1CCN(C(=O)N2c3ccccc3Sc3ccccc32)CC1)c1ccccc1Cl,–,–,–,10µM,–,–
O=C(OCc1cn([C@H]2CN(C(=O)C3CCCCC3)[C@@H](c3ccc(Cl)cc3)C[C@@H]2O)nn1)c1ccccc1,–,–,·,11.2µM,·,–
C=CCc1ccc(O)c(-c2cc(CC=C)ccc2O)c1,–,–,·,11µM,–,–
Cc1cc(NCCCN2CCOCC2)n2nc(C)c(-c3ccc(F)cc3)c2n1,–,–,–,?,–,–

# Screening data as filed in PubChem BioAssay.
